Experimental findings from PubChem BioAssay (NCI) are described below.

Each structure is given as a SMILES string. Values joined by “and” are separate entries in the source; they are usually repeats but may differ in a detail not shown here. Equal entries are not always repeated. About 83,000 compounds went through this panel and 20% of them were active in at least one assay; those are over-represented in the sample as a whole.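 Interpretation: 100, growth as untreated; towards 0, rising growth inhibition; 0, no net growth; 0 to -100, cell death. Compounds scoring below 10 were considered active.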 A number with no mark means an inactive call. Where a SMILES comes first, the peptide text is derived from it.

The subject of the assay is MDA-MB-435 melanoma. The assay can be described thus: NCI-60 one-dose screen, 48 h (100 = growth as untreated, 0 = no growth, -100 = all killed). The note with it: 10 µM unless noted.
Take `NC(Cc1c[nH]c2ccccc12)C(=O)O` (stereo not given): the growth is 98.9% and 105%.

For `CC(=O)Nc1ccc(S(N)(=O)=O)cc1`, the growth is 97.4% and 96.3%.

As for `COc1ccc(Nc2ccc3ccccc3c2)cc1`, the growth is 22.1%.

`CC1CCC(C(C)C)C(NNC(N)=O)C1` (stereo not given): the growth is 101%.

Take `Cc1cc(-c2ccc(N=Nc3ccc4c(S(=O)(=O)O)cc(S(=O)(=O)O)c(N)c4c3O)c(C)c2)ccc1N=Nc1ccc2c(S(=O)(=O)O)cc(S(=O)(=O)O)c(N)c2c1O`: the growth was 98.5%.

For `CCCCCCCCCCCCCCCc1ccc(N)c(OC2OC(CO)C(O)C(O)C2O)c1` (stereo not given), the growth was 99.6%.

For the molecule `Cc1cc2ccccc2cn1`, the growth is 101% and 106%.

As to `O=C(CO)C(O)C(O)C(O)C(O)CO` (stereo not given), the growth is 110% and 107%.

As for `COc1ccc(C(=O)CC(c2ccccc2)C(C#N)c2ccccc2)cc1` (stereo not given), the growth was 78.9%.

For `Fc1ccc([I+]c2ccc(F)cc2)cc1`, the growth is 75%.

As to `CN(C)c1ccc(/C=C\C(=O)c2ccccc2)cc1`, the growth was 85.3% and 38% and 25.1%.

Turning to `O=[N+]([O-])c1cccc(SSc2cccc([N+](=O)[O-])c2)c1`, the growth was 102%.

In the case of `O=C(O)/C=C\C(=O)Nc1cccc2ccccc12`, the growth was 113% and 103%.

On to `CCc1cc(C)cc(O)c1`, for which the growth is 113%.

Turning to `Brc1ccc(SSc2ccc(Br)cc2)cc1`, the growth is 82.6%.

As to `ClCCOCCOc1ccc(C2CCCCC2)cc1`, the growth was 99.5%.

For `CN(C)CC1CCCCCC(CN(C)C)C1=O` (stereo not given), the growth was 81.2%.

As for `NN1CCOC(c2ccccc2)C1` (stereo not given), the growth was 106%.

As to `NC(Cc1ccccc1)C(=O)NC(Cc1ccccc1)C(=O)O` (stereo not drawn) (H-Phe-Phe-OH; configuration not given here), the growth is 109% and 99.7%.

As for `c1ccc(CNCCNCc2ccccc2)cc1`, the growth is 106%.

As to `CC1=C/C(O)CC(=O)Cc2nc(co2)C(=O)N2CCC=C2C(=O)OC(C(C)C)C(C)/C=C\C(=O)NC/C=C\1` (stereo not given), the growth is 81.2%.

Turning to `O=C1CSC2=NCCN12`, the growth is 71.5% and 70.6%.

`Cn1cnc([N+](=O)[O-])c1Sc1ncn[nH]1`: the growth was 101%.

Consider `NC1CCC(C(=O)O)CC1` (stereo not given), for which the growth is 106%.

Take `CC[C@H](CC[C@@H](C)[C@H]1CC[C@H]2[C@@H]3CC=C4C[C@@H](O)CC[C@]4(C)[C@H]3CC[C@]12C)C(C)C`: the growth was 97.4% and 99.4%.

For the molecule `c1ccc2c(c1)OC1OC2Oc2ccccc21`, the growth is 115%.

As for `CCCCOc1ccc(Nc2cc(Cl)ccc2C(=O)O)cn1`, the growth is 105% and 107%.

Take `CC(C)(O)C(=O)O`: the growth is 107%.

Take `c1ccc(-c2nc3ccccc3s2)cc1`: the growth is 110%.

Take `CC(=O)OCC1OC(OC(C)=O)C(OC(C)=O)C(OC(C)=O)C1OC(C)=O` (stereo not given): the growth was 105% and 107%.

Turning to `CCN(CCNS(C)(=O)=O)c1ccc(N)c(C)c1`, the growth was 28.9% and 76.5%.

Take `OC1COC(OCc2ccccc2)C(O)C1O` (stereo not given): the growth is 104%.

On to `NC(=O)NCCCC(N)C(=O)O` (stereo not given), for which the growth was 107%.

As for `CC(C)C(C)(C)c1ccc(O)cc1`, the growth was 106%.

`Cl`: the growth is 101%.
